# A selection: hits, their analogues and other compounds. The true share with any hit is near 2.3%.
# aDG glyco act – increases alpha dystroglycan glycosylation; Pro5-aDG cells, alpha-DG glycosylation AlphaScreen (IIH6); 0% Pro5, 100% B10-LARGE cell signal; activation, % at 10 µM; hit rate 0.22% among 360,000;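 active = activation of at least 8% versus controls, or a plate z-score of at least 8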;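 note: Pro5 are CHO cells carrying HIG-tagged alpha-DG that lacks glycosylation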
# m-calpain inh – blocks pig calpain II enzyme activity; purified calpain II, fluorogenic peptide substrate, 30 min; inhibition, % at 16 µM; hit rate 0.37% among 220,000; AID 1236;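 active = inhibition above about 50%, limit read from the data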
# H9c2 protect – protects H9c2 cardiomyocytes from peroxide injury; AID 588492; H2O2 injury protection, ATPLite, 2 h; protection from H2O2 cell death, % at 20 µM; hit rate 0.63% among 360,000;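 active = compounds giving at least 50% protection of heart cells from peroxide-induced death in the single-dose screen, raw or plate-pattern-corrected value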;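 note: 0% = DMSO wells with peroxide and 100% = DMSO wells without peroxide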
# TAG inh – inhibitors of triacylglycerol accumulation | hit rate 0.66% among 230,000 | H9c2 cells, Nile Red lipid (TAG) fluorescence; cells loaded with 200 µM oleic acid | inhibition, % at 12.5 µM;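 active = pattern-corrected inhibition of lipid staining of at least 50% with the nuclear-stain viability signal not falling by more than 50%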;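 note: 0% = DMSO wells and 100% = triacsin C control wells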
# FAS TE block – FAS thioesterase (human) inhibition; P49327; recombinant FAS-TE, OMFH fluorogenic substrate, fluorescence endpoint; inhibition, % at 15 µM; hit rate 0.67% among 360,000;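 active = compounds whose normalised, plate-corrected inhibition of enzyme fluorescence in the single-dose primary screen is 50% or more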;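 note: 0% = DMSO with enzyme and 100% = substrate without enzyme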
# beta cell repl – induces beta-cell replication in MIN6 cells; MIN6 cells proliferation, ATPlite luminescence, 48 h; cells starved in 0.2% serum; 100% = growth in 10% serum; proliferation, % at 10 µM; hit rate 0.29% among 330,000; AID 2380;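 active = compounds whose signal lies at least 3.5 SD above the mean of all wells on their plate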;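 note: 0% = DMSO-treated cells in low-serum medium and 100% = 10% serum control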
# FAS-TE inh conf – FAS thioesterase (human) inhibition, confirmation; inhibition, % at 15 µM; hit rate 45% among 2,300; recombinant FAS-TE, OMFH fluorogenic substrate, fluorescence; shares compounds with FAS TE block;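 active = compounds inhibiting the enzyme by at least 50% at 15 µM in any one of the replicates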;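 note: 0% = enzyme with DMSO only and 100% = wells lacking enzyme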
# * hit, by the source's call; · = not tested or not shown.
SMILES,aDG glyco act,m-calpain inh,H9c2 protect,TAG inh,FAS TE block,beta cell repl,FAS-TE inh conf
CCCCOc1ccc(SCCCN2CCOCC2)cc1,0.1,·,-5.5,-32.4,0.3,·,·
COc1ccc(N(C(=O)c2snc(C(N)=O)c2N)C(C(=O)NCc2ccccc2)c2ccc(O)cc2)cc1OC (centres undefined),-0.1,·,3.0,·,14.0,-2.4,·
Cc1ccc(S(=O)(=O)N2C[C@H]3[C@H]4C(=O)N(Cc5ccccc5)C(=O)[C@H]4CC(=O)[C@H]3[C@@H]2c2ccccc2Cl)cc1,-0.3,·,9.0,·,85.3*,·,22.1
O=C1OCCN1C(=O)[C@H]1[C@H](c2ccc(F)cc2)C(c2cccc(Cl)c2)=NN1c1ccc(Br)cc1,1.1,·,15.9,3.7,72.8*,·,21.0
O=C(/C=C/c1cccs1)N1CCC2(CC1)Oc1ccc(F)cc1C(=O)C21CC(c2ccc(Cl)cc2)=NO1 (centres undefined),-0.4,-19.1,5.8,25.3,61.9*,-1.4,-5.0
C/C(=N\NC(=O)COc1ccc(C(C)(C)C)cc1)c1ccc(OC(F)F)cc1,-0.2,2.4,-12.0,·,26.3,0.0,·
Cc1cc(C(=O)NNC(=O)CCN2CCN(c3ccccc3)CC2)c2ccccc2n1,0.0,-35.4,3.5,8.0,-4.1,-1.3,·
COCCNC(=S)N1CCC2CC1c1cc(-c3ccc4c(c3)OCO4)ccc12 (centres undefined),-0.2,·,-1.3,·,16.4,·,·
Cc1ccc(C(=O)CN(C(=O)c2ccc(Cl)c(Cl)c2)N2C(=O)C3C4C=CC(C4)C3C2=O)cc1 (centres undefined),-0.1,14.6,-2.6,·,60.7*,-3.4,30.0
CCC12CN(C(=O)c3ccc([N+](=O)[O-])cc3)CC(CC)(CN(C(=O)c3ccc([N+](=O)[O-])cc3)C1)C2=O,0.0,20.6,3.8,-12.1,58.4*,-1.5,38.3
Fc1c(F)c(C(F)(F)F)c(F)c(F)c1N/N=C\c1cccs1,0.4,16.0,-19.6,·,62.6*,-4.8,50.8*
CCCCn1c(CN2CCN(c3ccccc3)CC2)nc2c1c(=O)n(C)c(=O)n2C,0.5,-20.2,-25.4,-3.9,50.4*,-6.3,49.6*
O=C(Cc1ccccc1)NC1CCN(C(=O)c2ccc([N+](=O)[O-])cc2)CC1,0.0,·,-0.1,·,-2.1,·,·
COc1cccc(-c2cnc3c(NC=O)cc(-c4ccc(S(C)(=O)=O)cc4)cn23)c1,-0.1,·,36.0,29.7,55.4*,·,55.9*
NC(=O)CC1C(=O)N(c2ccc(Cl)cc2)C(=S)N1NC(=O)c1cccc(F)c1 (centres undefined),0.1,·,-0.1,·,-3.0,0.5,·
O=C(NNc1ccc([N+](=O)[O-])cc1)C12CC3CC(CC(C3)C1)C2,0.0,27.4,7.3,·,51.6*,-4.1,45.1
CN1C(=O)C(CC(=O)Nc2ccc(F)cc2)N(Cc2cccs2)C1=S (centres undefined),0.0,8.7,-4.3,-0.8,44.7,-1.6,·
Cc1ccc(NC(=O)CCNC(=O)c2ccc([N+](=O)[O-])cc2)cc1C,0.1,·,-4.6,·,64.5*,·,68.9*
CC(C)(C)N(Cc1ccccc1)C(=O)COC(=O)c1ccc([N+](=O)[O-])o1,0.1,·,15.8,6.3,50.4*,-0.6,51.9*
CC1Cc2cc(-c3csc(NC(=O)Cc4cccs4)n3)ccc2N1S(C)(=O)=O (centres undefined),1.3,-86.6,-5.4,·,51.1*,-5.1,53.2*
CC[C@@]12C(=O)N(c3ccc(OC)cc3)C(=O)N1[C@H](c1ccc(Cl)cc1)[C@@H]1C(=O)N(C3CCCCC3)C(=O)[C@@H]12,0.2,·,-4.4,17.0,66.9*,0.2,42.2
Cc1cccc(NS(=O)(=O)c2ccc3[nH]c(=O)cc(C(=O)OC(C)C(=O)Nc4ccc([N+](=O)[O-])cc4)c3c2)c1 (centres undefined),0.0,-38.8,7.8,5.3,87.4*,-2.3,93.0*
O=C1OCCN1C(=O)[C@H]1[C@H](c2ccc(Cl)cc2)C(c2cccc(Cl)c2)=NN1c1ccccc1,0.6,-258.7,2.5,·,94.1*,-7.8,7.4
COc1ccccc1N1CCN(C2CCCN(C(=O)c3oc(C)cc3C)C2)CC1 (centres undefined),-0.3,·,12.1,-9.2,-0.7,0.8,·
CC1(C)CC2CC(C)(CN2S(=O)(=O)c2ccc(C(=O)Nc3ccc(S(=O)(=O)N4CCOCC4)cc3)cc2)C1 (centres undefined),2.1,-57.6,-7.8,-12.0,57.6*,-3.9,24.8
SMILES,aDG glyco act,m-calpain inh,H9c2 protect,TAG inh,FAS TE block,beta cell repl,FAS-TE inh conf
O=C(COc1ncnc2cc([N+](=O)[O-])ccc12)N(CCc1ccccc1)Cc1ccccc1,0.2,-8.9,16.8,·,62.3*,0.0,51.9*
COc1ccc(Cn2c(C)nc3ccc([N+](=O)[O-])cc3c2=O)cc1,0.1,·,-9.2,-19.5,70.0*,-0.8,47.8*
O=C(CN1CCCCC1)Nc1nc(-c2ccc(Cl)cc2)cs1,0.3,·,-7.1,·,23.6,·,·
O=S(=O)(Nc1cccc(S(=O)(=O)N2CCCC2)c1)c1ccccc1F,0.2,·,5.5,5.8,1.6,-1.8,·
O=C(Nc1ccc(-c2csnn2)cc1)C(Cl)(Cl)Cl,0.1,2.0,-12.1,0.1,-1.4,-1.1,·
O=C(COc1ccccc1Br)N1CCN(C(=O)c2cccs2)CC1,0.2,·,-1.1,-2.0,-5.9,1.1,·
CCOC(=O)C1C(=O)CC(C)(O)C(C(=O)OCC)C1c1ccc(F)cc1 (centres undefined),0.0,10.1,-1.8,·,-6.3,-0.3,·
COc1ccc(C(C)(NC(C)=O)c2nc(-c3ccc(F)c(Cl)c3)cs2)cc1 (centres undefined),0.0,·,-8.9,-3.3,22.3,·,·
COc1ccc(CCNC(=O)COC(=O)C2=NNC(=O)CC2)cc1,-0.2,·,-1.7,2.4,-6.2,·,·
O=C1C(=O)c2cccnc2-c2ncccc21,-0.3,·,-17.0,·,1.4,·,·
CC[C@@]12C(=O)N(c3cccc(Br)c3)C(=O)N1[C@H](c1ccc(Cl)cc1)[C@@H]1C(=O)N(C3CCCCC3)C(=O)[C@@H]12,0.7,·,-6.3,7.8,86.9*,-7.6,19.1
Cc1cccc(OCC(=O)NC2CCCCCC2)c1C,-0.2,·,0.8,-1.6,5.9,1.3,·
O=C(c1ccncc1)N(c1ccc2oc3c(c2c1)CCCC3)S(=O)(=O)c1ccc(F)cc1,0.1,13.5,-11.5,1.5,64.7*,-3.3,42.9
COc1c(C)cc(Br)cc1C(=O)Nc1cccc(NC(=O)c2ccco2)c1,0.3,19.8,19.8,·,16.4,-0.6,·
O=C(CCCl)N1CCN(c2nc(-c3ccccc3)cs2)CC1,0.0,·,-7.8,·,8.6,-1.8,·
O=C(Nc1ccc(NC(=O)c2cccc([N+](=O)[O-])c2)cc1)c1cccc([N+](=O)[O-])c1,0.0,·,1.1,12.2,20.0,-1.3,·
CCn1ncc(CN2CCC(Oc3cc(C(=O)NC4CC4)ccc3OC)CC2)c1C,-0.1,·,5.3,-33.1,-2.0,-1.6,·
